Screening data deposited in PubChem by National Center for Advancing Translational Sciences (NCATS).
D1 ag – Allosteric Agonists of the Human D1 Dopamine Receptor: qHTS | D(1A) dopamine receptor (Homo sapiens), P21728 | HEK293 T-REx D1 cells, calcium flux, agonist mode | activation, % at 2 µM | 360,000 compounds, 1% hits | AID 504660, 2011; further: 0% is about no effect
Target sequence (P21728 whole entry, looked up): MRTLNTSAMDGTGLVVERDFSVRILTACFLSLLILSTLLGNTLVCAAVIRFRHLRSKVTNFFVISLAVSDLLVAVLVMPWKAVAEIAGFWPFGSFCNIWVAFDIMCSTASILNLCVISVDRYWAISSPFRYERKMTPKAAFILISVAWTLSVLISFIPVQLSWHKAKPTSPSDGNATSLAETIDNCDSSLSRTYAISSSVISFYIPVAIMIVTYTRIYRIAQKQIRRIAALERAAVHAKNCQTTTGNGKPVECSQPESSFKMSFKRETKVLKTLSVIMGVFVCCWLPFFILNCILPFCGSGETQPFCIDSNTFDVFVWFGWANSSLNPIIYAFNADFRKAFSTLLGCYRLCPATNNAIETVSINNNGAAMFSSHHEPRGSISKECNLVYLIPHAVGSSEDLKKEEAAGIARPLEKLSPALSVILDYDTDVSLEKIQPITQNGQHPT
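Inducible HEK293 T-REx D1 cells, force-coupled to calcium signalling, were plated at 4000 cells/well with tetracycline and held overnight at 30 C. After no-wash calcium dye loading, compound-evoked calcium rise over 180 s flagged agonists.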
D1 potentiator – Potentiators of Human D1 Dopamine Receptor: qHTS; HEK293 TREx D1 cells, calcium flux, dopamine EC20 potentiation; potentiation, % at 10 µM; 360,000 compounds, 0.036% hits; AID 504651, 2011; in the data active means potentiation above about 30%; further: 0% is about no effect
D1 antagonist – Antagonist of Human D 1 Dopamine Receptor: qHTS. D(1A) dopamine receptor (Homo sapiens), P21728. activity change, negative = inhibition, % at 10 µM. HEK293 TREx D1 cells, calcium flux, dopamine EC80; hits give low values. 360,000 compounds, 3.2% hits; in the data active means activity change below about -30%; further: on the % scale 0 is the no-effect control and ±100 the full control effect
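Tetracycline-induced HEK293 T-REx cells with force-coupled D1 receptor were loaded with a no-wash calcium dye. Compound was added after a 10 s baseline and read kinetically for 180 s; EC80 dopamine was then added and calcium flux followed another 180 s.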
TRHR ag – qHTS for Small Molecule Agonists and Allosteric Enhancers of Human TRH Receptor: Primary Screen for Agonists | activation, % at 2 µM | Thyrotropin-releasing hormone receptor (Homo sapiens), P34981 | 360,000 compounds, 0.18% hits | TRHR cells, calcium flux fluo-8, FDSS agonist mode; further: 0% is about no effect
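Steps: seed TRHR cells overnight; add fluo-8 no-wash Ca dye, RT 30 min–1.5 h; record 10 s baseline; pin-transfer compounds; monitor fluorescence 1 cycle/s for the agonist window. Calcium increases flag candidate agonists.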
TRHR enhancer – qHTS for Small Molecule Agonists and Allosteric Enhancers of Human TRH Receptor: Primary Screen for Enhancers; 360,000 compounds, 0.66% hits; Thyrotropin-releasing hormone receptor (Homo sapiens), P34981; enhancement, % at 2 µM; TRHR cells, fluo-8 calcium fluorescence, EC20 TRH enhancement; in the data active means enhancement above about 30%; further: 0% is about no effect
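TRHR-expressing cells loaded with fluo-8 calcium dye were read kinetically (ex 480/em 530) during compound addition, then stimulated with an EC20 of TRH (10 nM final). Enhancement of the Gq-mediated intracellular calcium response was scored.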
Active calls of the source: *. The list is not random: actives were taken first. Their share in the collection is about 4.6%. Unless noted, no stated cut-off is given here; in the data, active means activation above about 30%; inactive means the rest.

How did CCN(CC)S(=O)(=O)c1ccc(Cl)c(NC(=O)COc2ccc(OC)cc2)c1 do in these assays?
D1 ag: 8; D1 potentiator: 1; D1 antagonist: -31*; TRHR ag: 1; TRHR enhancer: 3

What do the screens show for `O=C(NNC(=O)c1cccs1)c1cccnc1`?
D1 ag: 0; D1 potentiator: -11; D1 antagonist: -54*; TRHR ag: 0; TRHR enhancer: 2

Results for CCC(C)n1c(=O)c2sccc2n2c(CCCC(=O)Nc3ccc(F)cc3)nnc12 (stereo not drawn) ?
D1 ag: 3; D1 potentiator: -2; D1 antagonist: -13; TRHR ag: 0; TRHR enhancer: -2

How did Nc1nc(COc2ccc(F)cc2Cl)nc(N2CCCCC2)n1 do in these assays?
D1 ag: 1; D1 potentiator: -5; D1 antagonist: -31*; TRHR ag: -1; TRHR enhancer: -4

How did C#CCOCCOCCOCCNc1nc(N2CCN(C(=O)CCCCCCCCCCNC(=O)[C@H]([C@@H](C)CC)n3cc(CCCCN=C(N)N)nn3)CC2)nc(N2CCN(C(=O)CCCCCCCCCCNC(=O)[C@H](CCCN=C(N)N)n3cc(C[C@@H](C)CC)nn3)CC2)n1 do in these assays?
D1 ag: 2; D1 potentiator: -10; D1 antagonist: 18; TRHR ag: 0; TRHR enhancer: -1

How did COc1ccc(-c2noc(-c3ccc(NCc4ccco4)c([N+](=O)[O-])c3)n2)cc1OC do in these assays?
D1 ag: -1; D1 potentiator: 1; D1 antagonist: -41*; TRHR ag: 1; TRHR enhancer: -3

Results for CC(C)/C=C/CN1CCCC(N2CCN(c3cccc(Cl)c3)CC2)C1 (stereo not drawn) ?
D1 ag: 6; D1 potentiator: -7; D1 antagonist: -37*; TRHR ag: 1; TRHR enhancer: 0

Results for Cc1ccc(C(=O)NC(=S)Nc2ccccc2C(F)(F)F)cc1C ?
D1 ag: -3; D1 potentiator: 6; D1 antagonist: 8; TRHR ag: -1; TRHR enhancer: -1

How did Cc1cc2c(c(=O)o1)C(Cc1ccccc1)C(C#N)=C(N)O2 (stereo not drawn) do in these assays?
D1 ag: 1; D1 potentiator: -6; D1 antagonist: -56*; TRHR ag: 0; TRHR enhancer: 3

Results for CC(C)(C)c1ccc(C(=O)NCCOc2ccccc2)cc1 ?
D1 ag: 7; D1 potentiator: -3; D1 antagonist: -31*; TRHR ag: -1; TRHR enhancer: -4

What do the screens show for `CN1CC=C2C(C#N)=C(N)C(C#N)(C#N)C(CCc3ccccc3)C2C1` (stereo not drawn)?
D1 ag: 8; D1 potentiator: -9; D1 antagonist: -62*; TRHR ag: 5; TRHR enhancer: 22

Results for CCN(CC)S(=O)(=O)c1cccc(C(=O)N/N=C2\CCCC(=O)C2)c1 ?
D1 ag: 38*; D1 potentiator: -2; D1 antagonist: 21; TRHR ag: 9; TRHR enhancer: -14

How did COCCNC(=O)/C(C#N)=C/c1c(N2CCN(C)CC2)nc2c(C)cccn2c1=O do in these assays?
D1 ag: 2; D1 potentiator: -6; D1 antagonist: -25; TRHR ag: 0; TRHR enhancer: 5

How did CCSc1nnc(NC(=O)Cc2ccc(OC)c(OC)c2)s1 do in these assays?
D1 ag: 2; D1 potentiator: -9; D1 antagonist: -33*; TRHR ag: 0; TRHR enhancer: -5

How did O=C(c1ccc([N+](=O)[O-])cc1)N1CCSC1c1cccc(Cl)c1 (stereo not drawn) do in these assays?
D1 ag: 3; D1 potentiator: -12; D1 antagonist: -35*; TRHR ag: 1; TRHR enhancer: -1

Results for CCCn1c(NC(=O)C2CCN(C(=O)c3ccccc3C)CC2)nc2ccccc21 ?
D1 ag: 1; D1 potentiator: -5; D1 antagonist: 0; TRHR ag: 0; TRHR enhancer: -4

What do the screens show for `FC(F)(F)c1nc(NCc2ccccc2)c2nnn(Cc3ccccc3)c2n1`?
D1 ag: 4; D1 potentiator: -13; D1 antagonist: -11; TRHR ag: 3; TRHR enhancer: -1

How did CSc1ccc(COC(=O)CCS(=O)(=O)c2ccc(C)cc2)cc1 do in these assays?
D1 ag: 3; D1 potentiator: -7; D1 antagonist: -3; TRHR ag: -1; TRHR enhancer: -1

Results for COc1ccc(CNc2nc(-c3ccccc3)nn2C(=O)c2cccs2)cc1 ?
D1 ag: 37*; D1 potentiator: 0; D1 antagonist: 9; TRHR ag: 9; TRHR enhancer: -6

What do the screens show for `COc1ccc(C(=O)N[C@H](C(=O)NCC2CCCCC2)C(C)C)cc1`?
D1 ag: 160*; D1 potentiator: 2; D1 antagonist: -23; TRHR ag: -1; TRHR enhancer: -1

Results for CC(C)C(=O)C1=Cc2cccc([N+](=O)[O-])c2OC1N1CCOCC1 (stereo not drawn) ?
D1 ag: 0; D1 potentiator: -1; D1 antagonist: -36*; TRHR ag: 2; TRHR enhancer: 5

What do the screens show for `CCc1c(-c2ccccc2)nc2nc(C)c(C)nn12`?
D1 ag: 0; D1 potentiator: -2; D1 antagonist: -27; TRHR ag: 0; TRHR enhancer: 37*

Results for CC(O)CNCCOc1ccccc1OCc1ccccc1 (stereo not drawn) ?
D1 ag: 8; D1 potentiator: -7; D1 antagonist: -17; TRHR ag: -3; TRHR enhancer: -2

How did COc1cccc(CCNC(=O)c2ccc(Cn3c(SCc4ccccc4)nc4cccnc43)cc2)c1 do in these assays?
D1 ag: 8; D1 potentiator: -2; D1 antagonist: 1; TRHR ag: 1; TRHR enhancer: -2

Results for Cc1cc(NC(=O)c2cnn(-c3ccccc3)c2-n2cccc2)ccc1Br ?
D1 ag: 10; D1 potentiator: -1; D1 antagonist: -1; TRHR ag: -2; TRHR enhancer: 0

How did Cc1ccc(NC(=O)C(OC(=O)c2ccc(O)cc2)c2ccccc2)cc1Cl (stereo not drawn) do in these assays?
D1 ag: 8; D1 potentiator: 3; D1 antagonist: -41*; TRHR ag: 1; TRHR enhancer: -4

Results for Cc1ccc(-c2csc3nc[nH]c(=S)c23)cc1 ?
D1 ag: 2; D1 potentiator: -1; D1 antagonist: -8; TRHR ag: -1; TRHR enhancer: 0
